# From PubChem BioAssay (NCATS)
# Results filed as inconclusive are left out. Entries that show only a call come without a potency. Activity calls are given as the source filed them. Calls come from the whole dose curve; as a rule, active = well fitted cell-killing curve with a large enough effect; inconclusive = small, poorly fitted or top-dose-only effect, or effect the other way; inactive = no such curve, though single readings can be large or run the other way.
# Assay: Quantitative High-Throughput drug screen in 47 multiple myeloma cell lines against the NCATS MIPE library collection: MM1R_ATCC cell viability assay (AID 1918981); note: nearly all actives have a fitted effect of over 35% in size
# Conditions: MM1R multiple myeloma cells, CellTiter-Glo viability, 48 h; series mostly up to 45.8 µM
# How it was run: (§1)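 Readout: median RLU from CellTiter-Glo after 5 min at room temperature. Preceding step was 48 h drug treatment of 500 cells/well at 37 °C, 5% CO2, with DMSO-only and media-only control wells.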
# Potency is the fitted concentration of half-maximal effect.
row,SMILES,Potency
1,COC(=O)C1=CCCN(C)C1,inactive
2,O=C(O)c1nn(Cc2ccc(Cl)cc2Cl)c2ccccc12,inactive
3,COc1ccc(C(=O)N2CCCC2=O)cc1,inactive
4,C[C@@H]1C[C@@H]([C@H](O)CC2CC(=O)NC(=O)C2)C(=O)[C@@H](C)C1,1660 nM (active)

# Assay: Quantitative High-Throughput drug screen in 47 multiple myeloma cell lines against the NCATS MIPE library collection: LP1_DSMZ cell viability assay (AID 1918982); note: nearly all actives have a fitted effect of over 35% in size
# Conditions: LP1 myeloma viability, CellTiter-Glo ATP luminescence, 48 h; series mostly up to 45.8 µM
# How it was run: as §1
row,SMILES,Potency
1,COC(=O)C1=CCCN(C)C1,inactive
2,O=C(O)c1nn(Cc2ccc(Cl)cc2Cl)c2ccccc12,inactive
3,C[C@@H]1C[C@@H]([C@H](O)CC2CC(=O)NC(=O)C2)C(=O)[C@@H](C)C1,118 nM (active)

# Assay: Quantitative High-Throughput drug screen in 47 multiple myeloma cell lines against the NCATS MIPE library collection: L363_DSMZ cell viability assay (AID 1918984); note: nearly all actives have a fitted effect of over 40% in size
# Conditions: L363 myeloma viability, CellTiter-Glo ATP luminescence, 48 h; series mostly up to 45.8 µM
# Text: PI: Beverly A. Mock Ph.D.
# Laboratory of Cancer Biology and Genetics,
# Center for Cancer Research, National Cancer Institute,
# National Institute of Health, Bethesda, Maryland
# Drug resistance and disease progression are common in multiple myeloma (MM) patients, underscoring the need for new therapeutic combinations. […] We hypothesized that effective combinations would reduce MYC expression and enhance p16 activity. […] These preclinical data identify potentially useful drug combinations for evaluation in drug-resistant MM and reveal potential mechanisms of combined drug sensitivity.
# Described herein is the primary MIPE qHTS used to cherrypick compounds. Validated compounds were then further tested for potential synergistic activiy.
# [1] Peat TJ, Gaikwad SM, Dubois W, Gyabaah-Kessie N, Zhang S, Gorjifard S, Phyo Z, Andres M, Hughitt VK, Simpson RM, Miller MA, Girvin AT, Taylor A, Williams D, D'Antonio N, Zhang Y, Rajagopalan A, Flietner E, Wilson K, Zhang X, Shinn P, Klumpp-Thomas C, McKnight C, Itkin Z, Chen L, Kazandijian D, Zhang J, Michalowski AM, Simmons JK, Keats J, Thomas CJ, Mock BA. Drug combinations identified by high-throughput screening promote cell cycle transition and upregulate Smad pathways in myeloma. Cancer Lett. 2023 Aug 1;568:216284. doi: 10.1016/j.canlet.2023.216284. Epub 2023 Jun 24. PMID: 37356470; PMCID: PMC10408729.
# SEQUENCE No. (e.g., 1, 2, 3, etc.); […] (e.g., Cells, Incubation, Reagent, etc.); VALUE and DESCRIPTION.
# 1; Cells; 5 uL; white, solid bottom 1536-well Greiner assay plate.
# 2; Compounds; 23 nL; Kalypsis pin tool (Wako USA) equipped with a 1536-well pin head to transfer to the assay plates.
# 3; Incubation; 48 hours; 37C incubation.
# 4; Reagent;5uL; CellTiter Glo (Promega).
# 5; Detector; 425V; Luminescence; Viewlux PerkinElmer. […]
# 1. […] Briefly, the corresponding myeloma cell lines were screened in 1,536-well plates with 500 cells, 5-uL per well for inhibition of cell viability (assessed by measuring ATP levels with CellTiterGlo). […]
# 5. Signal was measured as median relative luminescence units on a ViewLux (PerkinElmer) multiplate reader. […]
row,SMILES,Potency
1,COC(=O)C1=CCCN(C)C1,inactive
2,O=C(O)c1nn(Cc2ccc(Cl)cc2Cl)c2ccccc12,inactive
3,C[C@@H]1C[C@@H]([C@H](O)CC2CC(=O)NC(=O)C2)C(=O)[C@@H](C)C1,743 nM (active)
